{"source": "PubChem BioAssay AID720504", "about": "(National Center for Advancing Translational Sciences (NCATS), 2013)", "note": "In all, about 360,000 compounds went through this assay and about 10,000 (2.8%) were called active. Roughly 4% stayed inconclusive and do not appear here. Many of the other results were omitted from the sample, so actives are more common in it than they were. Values without a mark were called inactive. The call rests on the fitted dose curve; in most records, active means well fitted inhibition curve with a large enough effect; inconclusive means small, poorly fitted or top-dose-only effect; inactive means flat fitted curve, though single readings scatter. On the % scale 0 is the no-effect control and ±100 the full control effect; potency means the concentration at half of the fitted maximal effect."}
{"target": "Serine/threonine-protein kinase PLK1 (Homo sapiens) (UniProt P53350)", "sequence (P53350 whole entry, looked up, the tested form may be a part)": "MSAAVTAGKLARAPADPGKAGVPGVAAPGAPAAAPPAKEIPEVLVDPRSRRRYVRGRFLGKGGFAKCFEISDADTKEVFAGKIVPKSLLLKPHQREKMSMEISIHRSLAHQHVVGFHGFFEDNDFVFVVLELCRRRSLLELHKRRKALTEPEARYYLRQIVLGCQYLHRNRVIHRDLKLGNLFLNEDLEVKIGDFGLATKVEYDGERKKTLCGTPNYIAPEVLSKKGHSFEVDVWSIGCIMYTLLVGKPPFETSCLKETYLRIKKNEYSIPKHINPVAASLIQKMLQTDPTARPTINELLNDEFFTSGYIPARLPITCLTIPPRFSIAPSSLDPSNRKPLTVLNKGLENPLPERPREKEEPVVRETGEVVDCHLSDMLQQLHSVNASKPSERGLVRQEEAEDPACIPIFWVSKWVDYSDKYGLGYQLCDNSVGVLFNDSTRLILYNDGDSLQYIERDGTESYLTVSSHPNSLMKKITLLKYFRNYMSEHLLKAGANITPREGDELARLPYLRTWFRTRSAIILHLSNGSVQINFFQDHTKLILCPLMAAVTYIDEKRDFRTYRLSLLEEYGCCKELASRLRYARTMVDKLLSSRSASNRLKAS", "assay": "qHTS for Inhibitors of PLK1-PDB (polo-like kinase 1 - polo-box domain): Primary Screen; further: nearly all actives have a fitted effect of over 65% in size; on max response, negative = inhibition: series mostly up to about 57 µM", "settings": "Plk1 PBD binding of FITC phosphopeptide, fluorescence polarization", "units": {"max response, negative = inhibition": "%"}}
{"smiles": "Cc1ccccc1-c1nc(NC(C)C)nc2cc(-c3ccccc3)sc12", "max response, negative = inhibition": -6.2}
{"smiles": "CCN1/C(=C\\c2ccc3ccccc3[n+]2CC)Sc2cc(C)ccc21", "max response, negative = inhibition": 18.1}
{"smiles": "COc1ccc(C(C)(O)c2nc(-c3ccc(C)c(C)c3)cs2)cc1", "note": "(configuration not stated)", "max response, negative = inhibition": -4.12}
{"smiles": "CC1CCC(NS(=O)(=O)c2ccc3c(c2)n(C)c(=O)c(=O)n3C)CC1", "note": "(configuration not stated)", "max response, negative = inhibition": -1.85}
{"smiles": "CCOC(=O)[C@]12CCCC=C1N(CCC1=CCCCC1)C(=O)[C@H](CC(=O)N1CCCCC1)C2", "max response, negative = inhibition": -0.904}
{"smiles": "C=Cc1ccc(C(=O)N2CCCC(CCC(=O)N3CCN(c4ccccn4)CC3)C2)cc1", "note": "(configuration not stated)", "Potency": "21.2 µM (active)"}
{"smiles": "OC[C@@H]1CN(Cc2ccc(F)cc2)C[C@H](n2cnc3c(NC4CCCC4)ncnc32)O1", "max response, negative = inhibition": -5.68}
{"smiles": "O=C1OCCC1=COCCCCOC=C1CCOC1=O", "max response, negative = inhibition": 1.79}
{"smiles": "COc1cccc(CN(C)C(=O)CC23CC4CC(CC(C4)C2)C3)c1OC", "Potency": "29.9 µM (active)"}
{"smiles": "FC(F)(F)C1CCCN(c2nsc3ccccc23)C1", "note": "(configuration not stated)", "Potency": "1.5 µM (active)"}
{"smiles": "Cc1ccc(-c2ccc(C3=CC(=O)CC(C)(C)C3=O)cc2)cc1", "max response, negative = inhibition": -0.955}
{"smiles": "O=C(c1ccco1)N1CCN(C(=O)C2CC(c3ccc(F)cc3)=NO2)CC1", "note": "(configuration not stated)", "Potency": "26.7 µM (active)"}
{"smiles": "NC(=O)c1c(NC(=O)CSc2nnc(-c3ccco3)n2N)sc2c1CCCC2", "Potency": "15 µM (active)"}
{"smiles": "COc1cccc(-c2cnc3c(NC(C)=O)cc(-c4cccc(NC(C)=O)c4)cn23)c1", "max response, negative = inhibition": -1.26}
{"smiles": "CC(C)Nc1nc(NCCOc2ccccc2Cl)c2sccc2n1", "max response, negative = inhibition": 4.77}
{"smiles": "COc1ccc(C2C3=C(CCCC3=O)N(CC(=O)O)C3=C2C(=O)CCC3)cc1", "max response, negative = inhibition": -11.9}
{"smiles": "CN1CCN(c2ccc(NC(=O)c3ccc4c(c3)[nH]c(=O)n4Cc3ccc(F)cc3)cc2)CC1", "max response, negative = inhibition": -2.57}
{"smiles": "COc1ccc(Cl)cc1-c1cc(C(=O)Nc2cc(OC)c(OC)c(OC)c2)[nH]n1", "max response, negative = inhibition": -0.229}
{"smiles": "CCCCNC(=O)C[C@@H]1C[C@@]2(C(=O)OCC)CCC=C2N(Cc2cccc3ccccc23)C1=O", "max response, negative = inhibition": -0.117}
{"smiles": "Cc1ccccc1S(=O)(=O)N1[C@@H](c2cccc(Cl)c2)C(C(=O)OC(C)(C)C)=CC[C@H]1c1ccc(Cl)cc1", "max response, negative = inhibition": -12.6}
{"smiles": "S=c1[nH]nc(Nc2ccccc2)s1", "Potency": "23.8 µM (active)"}
{"smiles": "CC(C)c1cc(Cn2c3ccccc3c(=O)n2C(C)Cn2cc(C3CC3)nn2)on1", "note": "(configuration not stated)", "max response, negative = inhibition": -4.91}
{"smiles": "OC[C@@H]1CN(C2CCCC2)C[C@H](n2cnc3c(NC4CCC4)ncnc32)O1", "max response, negative = inhibition": -3.48}
{"smiles": "COc1ccc([C@H]2CC(=O)C[C@@H](CCn3cc(CC4CCCC4)nn3)O2)cc1", "max response, negative = inhibition": 2.62}
{"smiles": "CCOC(=O)c1sc(=NC(=O)/C=C/c2cccs2)n(C)c1C", "Potency": "26.7 µM (active)"}
{"smiles": "CC1(C(=O)NS(=O)(=O)c2ccccc2Cl)CCN1C(=O)c1cccc(F)c1", "note": "(configuration not stated)", "max response, negative = inhibition": -14.1}
{"smiles": "C=CCNC(=S)N1CCc2[nH]c3ccccc3c2C1", "max response, negative = inhibition": -8.32}
{"smiles": "CN(C)CCOC1c2ccccc2-c2ccccc21", "Potency": "29.9 µM (active)"}
{"smiles": "CCc1ccccc1NC(=O)CN(C)S(=O)(=O)c1ccc2c(c1)c(=O)n(C)c(=O)n2C", "max response, negative = inhibition": -2.91}
{"smiles": "Cc1cccc(N2C(=O)SC(N(CC(=O)O)c3cccc(C)c3)C2=O)c1", "note": "(configuration not stated)", "max response, negative = inhibition": -27.2}
{"smiles": "CC1(C(=O)NCc2cccc3ccccc23)CCN1Cc1ccc(-c2ccccc2)o1", "note": "(configuration not stated)", "max response, negative = inhibition": -8.62}
{"smiles": "Cc1[nH]c2ccccc2c1C(=O)C(=O)NCc1nnnn1-c1cccc(F)c1", "max response, negative = inhibition": -8.15}
{"smiles": "CC1(C(=O)NS(=O)(=O)c2ccccc2)CCN1C(=O)C/C=C/c1ccccc1", "note": "(configuration not stated)", "max response, negative = inhibition": -21.1}
{"smiles": "CC(=O)NN=C(C)c1ccc(NC(=O)C2CC2)cc1", "max response, negative = inhibition": -11.2}
{"smiles": "COc1ccc([C@H]2N[C@]3(CCCN(Cc4ccco4)C3=O)[C@H]3C(=O)N(C)C(=O)[C@@H]23)cc1", "max response, negative = inhibition": -10.5}
{"smiles": "Cn1nnnc1NCc1ccc(Cl)c(Cl)c1", "max response, negative = inhibition": -14}
{"smiles": "O=C(CSc1nc2ccccc2o1)N1CCN(c2ccccc2)CC1", "max response, negative = inhibition": -6.93}
{"smiles": "CCOC(=O)[C@]12CCCC=C1N(Cc1ccc3c(c1)OCO3)C(=O)[C@H](CC(=O)N1CCN(C(=O)c3ccco3)CC1)C2", "max response, negative = inhibition": -17.4}
{"smiles": "O=[N+]([O-])c1cccc2ncccc12", "Potency": "3.77 µM (active)"}
{"smiles": "NC(Cc1ccccc1)c1csc(Nc2cc(Oc3ccccc3)ncn2)n1", "note": "(configuration not stated)", "max response, negative = inhibition": -8.4}
{"smiles": "Cc1nccn1-c1ccc(NC(=O)[C@H]2O[C@@H](n3ccc(=O)[nH]c3=O)[C@H](O)[C@@H]2O)cc1", "max response, negative = inhibition": 0.546}
{"smiles": "CC(C)NC(=O)C1(C)CCCCN1Cc1cccc(C(F)(F)F)c1", "note": "(configuration not stated)", "max response, negative = inhibition": -6.04}
{"smiles": "COCCCn1c(=O)/c(=C/c2ccccc2OC(C)C)s/c1=C(\\C#N)C(=O)Nc1ccc(C(=O)O)cc1", "max response, negative = inhibition": -29.5}
{"smiles": "CCn1c(=S)sc2c(=O)n(CC(=O)Nc3ccc(OC)cc3)c(C)nc21", "Potency": "33.6 µM (active)"}
{"smiles": "Cc1cccc(NC(=S)N2CCC(C(=O)c3ccc(F)cc3)CC2)c1", "Potency": "2.99 µM (active)"}
{"smiles": "COc1ccc(-c2[nH]ncc2/C=N/NC(=O)c2cc(Br)ccc2O)c(OC)c1", "Potency": "26.7 µM (active)"}
{"smiles": "CCCn1c(=S)[nH]c2ccc(C(F)(F)F)cc21", "Potency": "10.6 µM (active)"}
{"smiles": "CCCOc1ccc(F)cc1-c1cc(C(=O)Nc2ccc(F)cc2)[nH]n1", "max response, negative = inhibition": 6.37}
{"smiles": "C=CCNC(=O)CCCC(=O)NCC=C", "max response, negative = inhibition": 2.64}
{"smiles": "O=C(N=C1SC2CS(=O)(=O)CC2N1Cc1ccccc1)c1ccccc1", "note": "(configuration not stated)", "max response, negative = inhibition": -10.4}
{"smiles": "O=[N+]([O-])c1cccc(/C([O-])=C(/C(=S)Nc2ccccc2F)[n+]2ccccc2)c1", "max response, negative = inhibition": -15}
{"smiles": "CNc1cnc(-c2cc(OC)c(OC)c(OC)c2)cn1", "max response, negative = inhibition": -14}
{"smiles": "Cc1ccccc1C1=N/C(=C/c2cccnc2)C(=O)O1", "max response, negative = inhibition": -12.6}
{"smiles": "CN1C(=O)C(CC(=O)Nc2ccccc2)S/C1=N/c1nccs1", "note": "(configuration not stated)", "Potency": "26.7 µM (active)"}
{"smiles": "CCOc1cc(C=NNC(=O)CCCC(=O)NN=Cc2ccc(O)c(OCC)c2)ccc1O", "max response, negative = inhibition": -0.399}
{"smiles": "O=C(Nc1ccncc1)Nc1ccc(F)cc1", "max response, negative = inhibition": 2.49}
{"smiles": "CCOC(=O)c1c(NC(=S)SC)sc(C(=O)N2CCc3ccccc3C2)c1C", "max response, negative = inhibition": -5.18}
